Structures are written as SMILES. Records with an inconclusive call do not appear. Entries that show only a call come without a potency. The source made the active and inactive calls. The call rests on the fitted dose curve; in most records, active means well fitted activation curve with a large enough effect; inconclusive means small, poorly fitted or top-dose-only effect, or effect the other way; inactive means flat fitted curve, though single readings scatter.
Potency means the concentration at half of the fitted maximal effect.

The assay is described as follows: qHTS Assay for Identification of Small Molecule Agonists for Thrombopoietin (TPO) Signaling Pathway (AID 917). To be noted: TPO signaling pathway reporter cells, agonist qHTS, stimulated with TPO at its EC50; series mostly up to 38.5 µM. The procedure:
NIH Molecular Libraries Screening Centers Network [MLSCN]
NIH Chemical Genomics Center [NCGC]
The thrombopoietin (TPO) signaling pathway was assayed in murine Ba/F3 cells stably transfected with the human TPO receptor and a luciferase reporter gene controlled by the Glycoprotein IIb promoter (provided by Axxam). BaF3 cells are an IL-3-dependent pro B cell line that upon TPO stimulation, undergo cell division and induce the megakaryocyte marker, Glycoprotein IIb. The assay was screened at the EC50 of TPO (26 pM) to identify activators of the pathway.
NCGC Assay Protocol Summary:
Cells were maintained at 37 C and 5% CO2in RPMI with 10% fetal bovine serum, 0.5 ng/mL murine IL-3, 100U/ml penicillin and 100 ug/ml streptomycin. Prior to plating, cells were incubated overnight in medium without IL-3. Cells were plated at 250 cells/5uL/well into white solid 1536-well plates, 23 nL of compounds were delivered by a pin tool, and 1 uL of TPO (26 pM final concentration in IL-3 deficient medium) was added. Following 24 hrs of incubation at 37 C and 5% CO2, 4 uL of Steadylite detector mix (PerkinElmer) was added, the plates incubated at room temperature for 10 min and luminescence was measured for 10 s and 2X binning by a ViewLux detector (Perkin Elmer).
Take `O=C(c1ccc(F)cc1)C1CCN(CCn2c(=O)[nH]c3ccccc3c2=O)CC1`: the Potency result was “inactive”. With `COc1ccc2[nH]cc(CCNC(C)=O)c2c1`, the Potency result is “inactive”. For `COc1ccc2c(c1)c(CC(=O)O)c(C)n2C(=O)c1ccc(Cl)cc1`, the Potency result was “inactive”. `CN1CCN(C2=Nc3cc(Cl)ccc3Nc3ccccc32)CC1`: the Potency entry is “inactive”. The entry for `NS(=O)(=O)c1cc2c(cc1Cl)NCNS2(=O)=O` is “inactive”; for `Cn1c(=O)c2[nH]cnc2n(C)c1=O` it is “inactive”; for `CCOC(=O)c1ncn2c1CN(C)C(=O)c1cc(F)ccc1-2` it is “inactive”.

For `CCc1cccc2c3c([nH]c12)C(CC)(CC(=O)O)OCC3` (stereo not given), the Potency result was “inactive”.

With `O=c1c(-c2ccc(O)cc2)coc2cc(O)cc(O)c12`, the Potency was 1580 nM (active). For `NCCc1cnc[nH]1`, the Potency result is “inactive”.

Consider `CN(Cc1cnc2nc(N)nc(N)c2n1)c1ccc(C(=O)N[C@@H](CCC(=O)O)C(=O)O)cc1`, for which the Potency entry was “inactive”. The entry for `NC(=O)NO` is “inactive”; for `NCCS(=O)(=O)O` it is “inactive”. For the compound `COc1ccc(C2CNC(=O)C2)cc1OC1CCCC1` (stereo not given), the Potency entry was “inactive”. Turning to `NC(=O)OCC(COC(N)=O)c1ccccc1`, the Potency result is “inactive”.

For the compound `CS(=O)(=O)Nc1ccc([N+](=O)[O-])cc1Oc1ccccc1`, the Potency entry is “inactive”. `CN1C(C(=O)Nc2ccccn2)=C(O)c2ccccc2S1(=O)=O`: the Potency entry is “inactive”. As for `Nc1nnc(-c2cccc(Cl)c2Cl)c(N)n1`, the Potency result was “inactive”. Consider `Cn1c(=O)c2c(ncn2C)n(C)c1=O`, for which the Potency result was “inactive”. In the case of `O=C(C1CCCCC1)N1CC(=O)N2CCc3ccccc3C2C1` (stereo not given), the Potency entry was “inactive”. Regarding `CN1CCC(=C2c3ccccc3C=Cc3ccccc32)CC1`, the Potency result is “inactive”. With `Clc1ccc(C(c2ccccc2Cl)C(Cl)Cl)cc1` (stereo not given), the Potency result is “inactive”. For the compound `NCCCCCC(=O)O`, the Potency entry was “inactive”. As for `Cc1cc(C(C)(C)C)c(O)c(C)c1CC1=NCCN1`, the Potency result was “inactive”.

Regarding `CC[N+](CC)(CC)CCOc1cccc(OCC[N+](CC)(CC)CC)c1OCC[N+](CC)(CC)CC`, the Potency result was “inactive”. `COc1nc(C)nc(Cl)c1NC1=NCCN1`: the Potency entry is “inactive”. For `CCOC(=O)Nc1ccc(NCc2ccc(F)cc2)nc1N`, the Potency entry was “inactive”. `CC(C)Cc1ccc(C(C)C(=O)O)cc1` (stereo not given): the Potency result is “inactive”. `Cn1cnc2c1c(=O)[nH]c(=O)n2C`: the Potency entry is “inactive”. To `Nc1nc2c(ncn2COC(CO)CO)c(=O)[nH]1` belongs “inactive”; to `CCC1(c2ccccc2)C(=O)NCNC1=O`, “inactive”.

Turning to `Cc1cn([C@H]2C=C[C@@H](CO)O2)c(=O)[nH]c1=O`, the Potency entry is “inactive”. Take `Cc1cc(C(C)(C)C)cc(C)c1CC1=NCCN1`: the Potency result is “inactive”.

Regarding `O=c1c(O)c(-c2ccc(O)c(O)c2)oc2cc(O)cc(O)c12`, the Potency result was “inactive”.

In the case of `Nc1c2c(nc3ccccc13)CCCC2`, the Potency result was “inactive”.

Take `O=C(Nc1ccc([N+](=O)[O-])cc1Cl)c1cc(Cl)ccc1O`: the Potency is 100 nM (active). In the case of `Cn1ccc2cc3c(cc21)CCN3C(=O)Nc1cccnc1`, the Potency was 1000 nM (active). The entry for `N[C@@H](Cc1c[nH]c2ccc(O)cc12)C(=O)O` is “inactive”; for `Cc1ccccc1N1C(=O)c2cc(S(N)(=O)=O)c(Cl)cc2NC1C` (stereo not given) it is “inactive”.

Take `CC(C)C(=O)Nc1ccc([N+](=O)[O-])c(C(F)(F)F)c1`: the Potency result is “inactive”.

(Values after PubChem BioAssay (NCATS).)
